For 20 compounds, growth inhibition, inhibition and outcome results are on record in PubChem BioAssay.

Values without a mark were called inactive. For some of these results: Results with a measured potency or affinity are listed apart. The source made the active and inactive calls. Unless noted, the rule behind the calls is not given here.

For orientation: inhibition means the relative decrease from the control value, in per cent.

A short description of test [1]: antimalarial activity against Dd2 strain (AID 2302;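 active = growth inhibition above 50% at the single 2 µM test dose, taken to imply half-maximal potency below 2 µM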;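 note: 0% = DMSO untreated growth and 100% = chloroquine plus artemisinin killed control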). As to conditions: P. falciparum Dd2 in RBCs, LDH growth readout, 72 h; at 2 µM; hits give high values.
The nature of test [2]: HepG2 cytotoxicity, primary screen, cytotoxicity control for P. falciparum antimalarial project, cell-based, ATP luminescence (AID 2303;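 active = inhibition above 50%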;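 note: 0% = DMSO wells and 100% = digitonin-killed cells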). As to conditions: HepG2 viability, 24-48 h, at 10 µM, hits give high values.
Test [3] has as its target L-lactate dehydrogenase (Plasmodium falciparum (isolate CDC / Honduras)) (UniProt Q27743). The test is described as follows: PfLDH activity inhibition – cell lysate, 3D7 strain, counter-screen for P. falciparum growth inhibition project (AID 2304).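 Note: 0% = vehicle and 100% = reference inhibitor.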 As to conditions: P. falciparum 3D7 crude extract, LDH APAD/NBT absorbance; at 2 µM; hits give high values. Background: Counterscreens check selectivity or assay interference.

Test [4] can be described thus: inhibition of 3D7 malaria parasite growth – strain 3D7 (AID 2306).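 Note: 0% = DMSO wells and 100% = chloroquine plus artemisinin control wells.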 The settings on record: P. falciparum 3D7 erythrocytic growth, LDH absorbance, 72 h; at 2 µM; hits give high values.
Test [5] addresses Calcium-dependent protein kinase 1 (Plasmodium falciparum (isolate 3D7)) (UniProt P62344). The test is described as follows: PfCDPK1 kinase inhibitors, biochemical, TCAMS library (AID 1159585; cut-off not given, nearly all actives have IC50 up to about 0.98 µM;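 note: inhibitors leave more ATP so luminescence rises with inhibition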). The settings on record: recombinant PfCDPK1, Kinase-Glo ATP depletion luminescence. (In general: Kinase-Glo reads ATP consumption through a luciferase reaction.)
For test [6], the target named is Plasmodium falciparum protein kinase 6 (PK6, PF3D7_1337100) (UniProt Q8IDW1). The test is described as follows: PfPK6 kinase inhibitors, biochemical, TCAMS library (AID 1159586). The settings on record: recombinant PfPK6, Kinase-Glo ATP depletion luminescence.
Plasmodium falciparum protein kinase 6 (PK6, PF3D7_1337100), sequence (Q8IDW1 1-305): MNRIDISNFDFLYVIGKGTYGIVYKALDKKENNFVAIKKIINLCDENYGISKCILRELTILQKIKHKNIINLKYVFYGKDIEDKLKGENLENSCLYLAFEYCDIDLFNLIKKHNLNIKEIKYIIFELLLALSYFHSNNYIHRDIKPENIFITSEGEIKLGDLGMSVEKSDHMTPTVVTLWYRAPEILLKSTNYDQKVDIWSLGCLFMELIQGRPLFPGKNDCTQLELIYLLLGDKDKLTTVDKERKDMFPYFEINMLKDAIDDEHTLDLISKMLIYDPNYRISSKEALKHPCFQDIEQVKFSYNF
Test [7] concerns the target Protein kinase 7 (PK7), Plasmodium falciparum 3D7 (PF3D7_0213400) (UniProt Q7YTF7). The test is described as follows: inhibition of Plasmodium PK7 catalytic activity – biochemical, TCAMS antimalarial set, Kinase-Glo luminescence (AID 1159587). The settings on record: recombinant PfPK7, Kinase-Glo ATP depletion luminescence.
The target in test [8] is Calcium-dependent protein kinase 4 (Plasmodium falciparum (isolate 3D7)) (UniProt Q8IBS5). The test is described as follows: PfCDPK4 kinase inhibitors, biochemical, TCAMS library (AID 1159588; cut-off not given, nearly all actives have IC50 up to about 0.91 µM). As to conditions: recombinant PfCDPK4, Kinase-Glo ATP depletion luminescence.
Calcium-dependent protein kinase 4 (Plasmodium falciparum (isolate 3D7)), sequence (Q8IBS5 whole entry, looked up): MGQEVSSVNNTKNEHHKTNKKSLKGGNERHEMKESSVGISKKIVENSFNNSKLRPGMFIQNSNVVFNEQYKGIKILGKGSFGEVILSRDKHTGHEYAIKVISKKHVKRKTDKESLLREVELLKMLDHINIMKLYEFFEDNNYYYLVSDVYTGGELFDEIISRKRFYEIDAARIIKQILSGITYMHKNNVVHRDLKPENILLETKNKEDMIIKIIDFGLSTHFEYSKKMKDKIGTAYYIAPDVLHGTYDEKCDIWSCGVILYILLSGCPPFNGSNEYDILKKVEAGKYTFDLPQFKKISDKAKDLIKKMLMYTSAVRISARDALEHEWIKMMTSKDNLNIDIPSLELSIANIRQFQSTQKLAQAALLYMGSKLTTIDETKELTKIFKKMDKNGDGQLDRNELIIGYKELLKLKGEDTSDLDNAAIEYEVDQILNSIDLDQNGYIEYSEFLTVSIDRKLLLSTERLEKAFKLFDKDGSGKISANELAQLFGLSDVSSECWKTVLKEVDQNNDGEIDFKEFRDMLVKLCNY

L-lactate dehydrogenase (Plasmodium falciparum (isolate CDC / Honduras)), sequence (Q27743 whole entry, looked up): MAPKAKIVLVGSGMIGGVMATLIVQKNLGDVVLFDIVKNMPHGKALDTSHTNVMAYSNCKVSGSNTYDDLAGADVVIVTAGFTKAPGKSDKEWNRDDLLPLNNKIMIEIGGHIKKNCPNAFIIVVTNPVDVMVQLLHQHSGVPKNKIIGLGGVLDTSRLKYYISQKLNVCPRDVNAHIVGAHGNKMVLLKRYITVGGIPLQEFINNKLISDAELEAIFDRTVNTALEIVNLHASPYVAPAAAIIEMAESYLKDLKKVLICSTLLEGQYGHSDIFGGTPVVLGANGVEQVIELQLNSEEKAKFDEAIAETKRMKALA
Protein kinase 7 (PK7), Plasmodium falciparum 3D7 (PF3D7_0213400), sequence (Q7YTF7 1-343): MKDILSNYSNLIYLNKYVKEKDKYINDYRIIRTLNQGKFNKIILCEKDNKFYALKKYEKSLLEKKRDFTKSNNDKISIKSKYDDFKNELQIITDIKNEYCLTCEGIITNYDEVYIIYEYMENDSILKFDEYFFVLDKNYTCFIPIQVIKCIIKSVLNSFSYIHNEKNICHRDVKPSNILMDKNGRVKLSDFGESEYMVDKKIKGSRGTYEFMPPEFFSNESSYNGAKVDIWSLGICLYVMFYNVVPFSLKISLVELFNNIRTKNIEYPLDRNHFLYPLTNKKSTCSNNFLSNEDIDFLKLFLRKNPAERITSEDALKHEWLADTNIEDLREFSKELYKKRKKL
Calcium-dependent protein kinase 1 (Plasmodium falciparum (isolate 3D7)), sequence (P62344 whole entry, looked up): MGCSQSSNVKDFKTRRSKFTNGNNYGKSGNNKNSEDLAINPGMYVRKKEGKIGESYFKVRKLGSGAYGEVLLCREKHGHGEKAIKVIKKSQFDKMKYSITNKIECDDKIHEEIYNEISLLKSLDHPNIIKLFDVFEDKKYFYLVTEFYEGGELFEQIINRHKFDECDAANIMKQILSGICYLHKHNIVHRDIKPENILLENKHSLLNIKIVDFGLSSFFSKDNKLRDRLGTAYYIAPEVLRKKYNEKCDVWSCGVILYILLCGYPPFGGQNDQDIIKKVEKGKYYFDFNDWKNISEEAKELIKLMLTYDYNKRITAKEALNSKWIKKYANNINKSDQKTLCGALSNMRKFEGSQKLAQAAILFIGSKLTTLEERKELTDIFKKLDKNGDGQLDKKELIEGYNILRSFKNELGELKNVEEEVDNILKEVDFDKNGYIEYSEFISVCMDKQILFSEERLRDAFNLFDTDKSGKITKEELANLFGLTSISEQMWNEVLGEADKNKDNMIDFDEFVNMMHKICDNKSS

`CN1CCN(c2ccnc3ccc(NC(=O)Nc4ccc(Cl)c(Cl)c4)cc23)CC1`: the figures for the growth inhibition in test [1] and in test [4] were 17% and 97% (active), respectively. Also, the inhibition is 0% in test [2] and -4% in test [3]. For the same compound, the result in test [5], in test [6], in test [7] and in test [8] was inactive.
In the case of `CCCCCCCCNCc1c(O)ccc2ccccc12`, the growth inhibition was 94% (active) in test [1] and 99% (active) in test [4]. The inhibition in test [2] was -11%; in test [3], 0%. In addition, the outcome in test [5], in test [6], in test [7] and in test [8] was inactive.
On to `O=C(Nc1ccc(C(=O)OCC(c2ccccc2)c2ccccc2)cc1)N[C@@H](Cc1ccc(O)cc1)C(=O)NC1CCN(Cc2ccc(O)cc2)C1` (stereo not given in full), for which the growth inhibition in test [1] is -4%; in test [4], 96% (active). Further, the values for the inhibition in test [2] and in test [3] were -9% and 1%, respectively. Further, the result in test [5], in test [6], in test [7] and in test [8] was inactive.
Regarding `O=C(Nc1ccc(Cl)cc1F)N[C@H]1CCN(CCCCCNC(=O)[C@@H]2C[C@H]2c2ccc(Cl)c(Cl)c2)C1`, the growth inhibition in test [1] was -3%; in test [4] it was 87% (active). The inhibition is 29% in test [2] and 3% in test [3]. Besides, the outcome in test [5], in test [6], in test [7] and in test [8] was inactive.
With `CCN(CC)CCNc1nc(C=Cc2ccc(Cl)cc2)nc2cc3ccccc3cc12`, the growth inhibition in test [1] is 99% (active); in test [4], 100% (active). Moreover, the inhibition is 83% (active) in test [2] and -3% in test [3]. For the same compound, the outcome in test [5], in test [6], in test [7] and in test [8] was inactive.
Regarding `Nc1nc(N)c2c(ccc3c2ccn3Cc2ccc(-c3ccccc3)cc2)n1`, the growth inhibition was 93% (active) in test [1] and 98% (active) in test [4]. Also, the inhibition in test [2] was 100% (active); in test [3], 4%. Moreover, the outcome in test [5], in test [6], in test [7] and in test [8] was inactive.
For `O=C(/C=C/c1ccc(Cl)c(Cl)c1)NCCCCCN1CCC(NC(=O)Nc2ccc([N+](=O)[O-])cc2)CC1`, the growth inhibition is 2% in test [1] and 102% (active) in test [4]. Also, the inhibition is 20% in test [2] and 2% in test [3]. The outcome in test [5], in test [6], in test [7] and in test [8] was inactive.
On to `CCn1ncc2c(N3CCCC3=O)cc(C(=O)N[C@@H](Cc3ccccc3)[C@H](O)CNC(C)(C)c3cccc(OC)c3)cc21`, for which the growth inhibition in test [1] was 97% (active); in test [4] it was 98% (active). Besides, the inhibition in test [2] was 6%; in test [3], 0%. Besides, the outcome in test [5], in test [6], in test [7] and in test [8] was inactive.
As to `Cc1cccc2[nH]c(-c3cccc(-c4cccc(NC(=O)COc5ccccc5C(N)=O)c4)c3)nc12`, the growth inhibition in test [1] is 88% (active); in test [4], 100% (active). Moreover, the results for the inhibition in test [2] and in test [3] were 22% and -2%, respectively. Also, the outcome in test [5], in test [6], in test [7] and in test [8] was inactive.
Regarding `Cc1cc(Nc2ccc(Oc3ccc(Cl)cc3)cc2)nc(N)n1`, the growth inhibition in test [1] is 71% (active); in test [4], 101% (active). Besides, the inhibition was 49% in test [2] and 7% in test [3]. The outcome in test [5], in test [6], in test [7] and in test [8] was inactive.
As to `Cc1cc2cc(NC(=O)Nc3ccnc4ccccc34)ccc2n1C`, the figures for the growth inhibition in test [1] and in test [4] were 33% and 90% (active), respectively. Moreover, the values for the inhibition in test [2] and in test [3] were 17% and 4%, respectively. Further, the result in test [5], in test [6], in test [7] and in test [8] was inactive.
For the compound `Cc1cc(NCCc2ccccc2)nc(NC(=NCC(=O)OC(C)(C)C)Nc2ccc(C(F)(F)F)cc2)n1`, the growth inhibition in test [1] is 97% (active); in test [4], 100% (active). Further, the inhibition was 23% in test [2] and 2% in test [3]. The result in test [5], in test [6], in test [7] and in test [8] was inactive.
Regarding `O=C(NC(c1ccc(Cl)cc1)c1ccc2cccnc2c1O)c1ccccc1` (stereo not given), the growth inhibition is 80% (active) in test [1] and 87% (active) in test [4]. The inhibition in test [2] was 44%; in test [3] it was -2%. Further, the outcome in test [5], in test [6], in test [7] and in test [8] was inactive.
Turning to `c1ccc(CNCc2ccc(-c3ccc(-c4nc5ccccc5[nH]4)cc3)cc2)cc1`, the growth inhibition was 93% (active) in test [1] and 101% (active) in test [4]. Moreover, the inhibition in test [2] is 32%; in test [3] it was 1%. The outcome in test [5], in test [6], in test [7] and in test [8] was inactive.
Consider `CCCc1ccc(NC(=O)c2cccc(CN3CCCN(Cc4cccc(O)c4)CC3)c2)cc1`, for which the growth inhibition in test [1] was 40%; in test [4], 97% (active). Also, the figures for the inhibition in test [2] and in test [3] were 15% and -2%, respectively. Besides, the outcome in test [5], in test [6], in test [7] and in test [8] was inactive.
For the compound `COc1cc2nc(NCCCO)nc(Nc3ccc(Oc4ccccc4)cc3)c2cc1OC`, the growth inhibition in test [1] and in test [4] was 101% (active) throughout. Also, the inhibition in test [2] is 24%; in test [3] it was 0%. Further, the result in test [5], in test [6], in test [7] and in test [8] was inactive.
As for `Cc1cc(NC2CCN(CC3CCCCC3)CC2)nc(Nc2ccccc2Cl)n1`, the growth inhibition was 31% in test [1] and 100% (active) in test [4]. The inhibition is 28% in test [2] and 4% in test [3]. The result in test [5], in test [6], in test [7] and in test [8] was inactive.
Take `CCC(NCc1ccc(-c2cncc(C(=O)NCC(C)C)c2)cc1)c1ccccc1` (stereo not given): the results for the growth inhibition in test [1] and in test [4] were 8% and 86% (active), respectively. Besides, the inhibition in test [2] was 14%; in test [3], 2%. Besides, the outcome in test [5], in test [6], in test [7] and in test [8] was inactive.
For `CN(C)Cc1ccc(-c2ccc(NC(=O)c3ccc4c(=O)n(Cc5ccoc5)cnc4c3)cc2)cc1`, the growth inhibition in test [1] is 16%; in test [4], 80% (active). For the same compound, the results for the inhibition in test [2] and in test [3] were 32% and 3%, respectively. Further, the result in test [5], in test [6], in test [7] and in test [8] was inactive.
For the compound `Cc1cccc(N2C(N)=NC(N)=NC2(C)C)c1C`, the growth inhibition in test [1] is -2%; in test [4], 90% (active). In addition, the inhibition in test [2] was -2%; in test [3], -6%. Besides, the result in test [5], in test [6], in test [7] and in test [8] was inactive.
